PubChem BioAssay
For part of these data: Measured potencies and affinities stand elsewhere. Activity calls are given as the source filed them. Unless noted, no rule for the calls is given here.

What was measured:
[1] = molecular target: Cell division control protein 42 homolog (Homo sapiens) (UniProt P60953); test: activated mutant Cdc42 GTP-binding inhibitors, dose response, biochemical, multiplex bead flow cytometry, Bodipy-FL-GTP (AID 1333;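 active = fitted half-maximal concentration within the tested dose range, moderate curve steepness, a statistically real signal drop, and little compound fluorescence or tag-binding interference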)
[2] = molecular target: Cell division control protein 42 homolog (Homo sapiens) (UniProt P60953); test: wildtype Cdc42 GTP-binding inhibitors, dose response, biochemical, multiplex bead flow cytometry, Bodipy-FL-GTP (AID 1334;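 active = fitted half-maximal concentration within the tested range, moderate curve steepness, significant signal drop, and little compound fluorescence or bead-linkage interference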); conditions: bead-based flow cytometry, Bodipy-FL-GTP binding to GST-Cdc42; at 100 µM (top of the series) unless noted
[3] = molecular target: GTPase HRas (Homo sapiens) (UniProt P01112); test: inhibitors of GTP binding to wildtype Ras, dose response, biochemical, multiplex bead flow cytometry (AID 1335;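 active = fitted half-maximal concentration within 10 nM to 100 µM, steepness 0.5 to 2, significant signal drop, low assay interference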); conditions: bead-based flow cytometry, Bodipy-GTP binding to GST-Ras; at 100 µM (top of the series) unless noted
[4] = system: Ras-related protein Rab-7a (dog), GTP binding; test: Rab7 GTP binding inhibitors, potency, dose response, biochemical, wildtype, multiplex bead flow cytometry (AID 1336)
[5] = molecular target: Ras-related C3 botulinum toxin substrate 1 (Homo sapiens) (UniProt P63000); test: wildtype Rac1 GTP binding inhibitors, dose response, biochemical, multiplex bead flow cytometry (AID 1340;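 active = dose curve with midpoint inside tested range, moderate steepness, plateau gap beyond fit error, low compound glow and bead-link interference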); conditions: GST-Rac1 beads, Bodipy-FL-GTP binding; at 100 µM (top of the series) unless noted
[6] = molecular target: GTPase HRas (Homo sapiens) (UniProt P01112); test: activated Ras mutant GTP binding inhibitors, dose response, biochemical, multiplex bead flow cytometry (AID 1341;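 active = dose-response curve with midpoint inside the tested range, moderate steepness, significant amplitude and little compound fluorescence or bead-attachment interference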;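 also: GST-tagged constitutively activated Ras mutant immobilized on beads and multiplexed with other GTPases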)

Chain of Cell division control protein 42 homolog (Homo sapiens) (P60953 whole entry, looked up): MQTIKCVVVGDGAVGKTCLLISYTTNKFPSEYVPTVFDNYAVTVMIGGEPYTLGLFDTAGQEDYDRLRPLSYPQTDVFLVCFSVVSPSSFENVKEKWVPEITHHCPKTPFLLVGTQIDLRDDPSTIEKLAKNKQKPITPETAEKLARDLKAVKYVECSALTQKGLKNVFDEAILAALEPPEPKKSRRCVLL
Chain of GTPase HRas (Homo sapiens) (P01112 whole entry, looked up): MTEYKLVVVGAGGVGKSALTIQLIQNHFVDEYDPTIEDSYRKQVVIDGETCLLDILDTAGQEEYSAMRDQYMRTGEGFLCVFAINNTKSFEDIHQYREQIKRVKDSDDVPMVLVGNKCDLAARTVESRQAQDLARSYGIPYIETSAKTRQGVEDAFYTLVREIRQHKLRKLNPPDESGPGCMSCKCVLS

Compound | outcome [1] | fluorescence, percent of control (lower = inhibition) [2] | GTP binding, percent of control [3] | outcome [4] | GTP binding signal, raw median fluorescence (lower = inhibition) (MCF (arbitrary fluorescence units)) [5] | outcome [6]
NC1=NC(=O)/C(=C/c2cn(CCC(=O)O)nc2-c2ccc(Cl)cc2)S1 | inactive | 18.2% | 42.4% | inactive | 65.5 | inactive
O=C(Nc1ccccc1F)c1ccccc1-c1ccccc1 | inactive | 47.5% | 60.2% | inactive | 203 | inactive
COC(=O)c1c(N2C(=O)[C@H]3[C@@H](C2=O)[C@]2(C(=O)Nc4c2ccc(C)c4C)N2CCC[C@@H]32)sc(C)c1C | inactive | 55.3% | 71.4% | inactive | 0 | inactive
O=C(C#Cc1ccccn1)c1ccc([N+](=O)[O-])cc1 | inactive | 51% | 162% | inactive | 56.2 | inactive
CCNC(=S)N=Nc1c(O)[nH]c2ccc([N+](=O)[O-])cc12 | inactive | 32.4% | 72.3% | inactive | 141 | inactive
O=C(COC(=O)c1ccc2c(c1[N+](=O)[O-])C(=O)c1ccccc1C2=O)NC1CC1 | inactive | 29.3% | 72.9% | inactive | 178 | inactive
COc1ccccc1OCCn1cc(C(=O)O)c2ccc(C)cc21 | inactive | 47.9% | 184% | inactive | 55.5 | inactive
Cc1cc(OCCn2cc(C(=O)O)c3ccccc32)ccc1Cl | inactive | 58.3% | 84.4% | inactive | 28.3 | inactive
COc1cc(/C=N\NC(=O)c2ccc(Cn3nc([N+](=O)[O-])c(Cl)c3C)o2)ccc1O | inactive | 29.9% | 82% | inactive | 107 | inactive
COc1ccc2c(C)nc(N/C(N)=N/S(=O)(=O)c3ccc(C)cc3)nc2c1 | inactive | 38.9% | 87.9% | inactive | 272 | inactive
c1ccc2[nH]c3cc4ncnc4cc3nc2c1 | inactive | 31.7% | 70.1% | inactive | 189 | inactive
c1ccc(C2=Nn3c(nnc3-c3ccco3)SC2)cc1 | inactive | 34% | 81.7% | inactive | 183 | inactive
CCC(C)(C)NC(=O)c1ccc2c(c1)N(CC(=O)OC)C(=O)C(C)(C)O2 | inactive | 34.2% | 82.4% | inactive | 253 | inactive
COc1ccc(-n2cc(-c3ccccc3)c3c(=O)[nH]cnc32)cc1 | inactive | 39.1% | 84.4% | inactive | 327 | inactive
Cc1ccc(C)c(N(CC(N)=O)S(C)(=O)=O)c1 | inactive | 103% | 135% | inactive | 164 | inactive
Cc1ccc(-c2ccc(/C=C(\C#N)C(=O)Nc3cc(C)nn3-c3ccccc3)o2)cc1 | inactive | 226% | 182% | inactive | 498 | inactive
C/C(=N\NC(=O)c1c[nH]c2ccccc12)c1ccc(C)o1 | inactive | 29.9% | 68.2% | inactive | 150 | inactive
O=C(O)/C=C\C(=O)Nc1cccc(C(=O)Nc2cccc(O)c2)c1 | inactive | 38.6% | 84.2% | inactive | 162 | inactive
CC(C)(C)NC(=O)CCN(/N=C/c1ccc([N+](=O)[O-])o1)C1=NS(=O)(=O)c2ccccc21 | inactive | 23.6% | 33.1% | inactive | 86.3 | inactive
O=c1[nH]c2sc3c(c2c2nncn12)CCCC3 | inactive | 23.4% | 59.2% | inactive | 103 | inactive
CC(C)N(C(=O)Cn1cnc2cc([N+](=O)[O-])ccc2c1=O)C(C)C | inactive | 34.2% | 76.5% | inactive | 156 | inactive
COc1cc(NS(=O)(=O)c2ccc(NC(=O)/C=C/c3cccc([N+](=O)[O-])c3)cc2)ncn1 | inactive | 29.8% | 77.7% | inactive | 191 | inactive
O=C(Nn1cc(C(=O)N2CCN(c3ccccc3F)CC2)c2ccccc2c1=O)c1cnccn1 | inactive | 98.6% | 156% | inactive | 197 | inactive
Cc1nc(-c2ccccc2)sc1C(=O)NN | inactive | 39.4% | 82.3% | inactive | 248 | inactive
Cn1c(=O)c2cc(S(=O)(=O)NCCC(=O)NCc3ccccc3Cl)ccc2n(C)c1=O | inactive | 64% | 109% | inactive | 122 | inactive
COC(=O)c1c(N2C(=O)[C@H]3[C@@H](C2=O)[C@]2(C(=O)Nc4c(C)cc(C)cc42)N2CCC[C@@H]32)sc(C)c1C | inactive | 45.1% | 97.2% | inactive | 238 | inactive
CCCOC(=O)c1c(NC(=O)CCC(=O)O)sc2c1CCCCC2 | inactive | 32.9% | 79% | inactive | 282 | inactive
Cc1ccc(NC(=O)CS(=O)(=O)c2c[nH]c3ccccc23)c(C)c1 | inactive | 46% | 62.9% | inactive | 184 | inactive
Cc1cc2[nH]c3c(c[n+](C)c4ccccc34)c2cc1C | inactive | 35.5% | 78.4% | inactive | 253 | inactive
Cc1cc2ccccn2c1C(=O)c1ccc(Cl)c([N+](=O)[O-])c1 | inactive | 38.8% | 86.1% | inactive | 216 | inactive
